HIF-2a inh: HIF-2a reporter inhibitors, primary screen, luminescence, 786-0 RCC cells | actives 0.72% (n = 360,000) | inhibition, % at 18.8 µM | 786-0 RCC cells HIF-2a reporter, luciferase luminescence, overnight;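 active = inhibition of the luminescence signal of 40% or more relative to plate controls, in a single-dose primary screen at 18.75 µM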
Peg3 prom inh: Peg3 promoter-driven luciferase inhibitors, primary screen, cell-based, HeLa, luciferase luminescence | AID 588405, 2011 | inhibition, % at 20 µM | HeLa PEG-Prom luciferase reporter, overnight | actives 1.7% (n = 360,000);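 active = inhibition of at least 50% at 20 µM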
CF NFkB inh: inhibitors of PAF-induced NF-kB signaling, primary screen, cell-based, GFP fluorescence, uHTS. inhibition, % at 5 µM. AID 588850, 2011. KKLEB NF-kB-GFP reporter, GFP fluorescence overnight. actives 0.86% (n = 360,000);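 active = at least 50% inhibition at 5 µM, scaled per plate between neutral and stimulator controls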;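 note: PAF is a Pseudomonas aeruginosa culture filtrate used as stimulus; plate controls were PAF-stimulated DMSO wells for no effect and unstimulated DMSO wells for full effect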
Shn3 inh set2: reduction of Shn3 3'UTR firefly luciferase signal, primary screen, Schnurri-3 inhibitor project, cell-based, Clone20 osteoblasts, set 2; Clone20 osteoblast Shn3 3'UTR firefly luciferase, 24 h; inhibition, % at 12.5 µM; actives 0.52% (n = 360,000); AID 588674, 2011;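 active = mean inhibition of at least 75% with every replicate also reaching 75%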;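 note: 0% = median of neutral control wells and 100% = pilot-screen positive control compound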
KKLEB tox: cytotoxicity in KKLEB CF airway cells, primary screen, cytotoxicity control for CF NF-kB inhibitor project, cell-based, uHTS, fluorescence assay plates. activity change (cytotoxicity), % at 5 µM. actives 0.36% (n = 360,000). AID 602141, 2011. KKLEB CF airway cells viability, ATPlite luminescence, overnight; stronger effect = lower value; cells stimulated with P. aeruginosa culture filtrate;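 active = corrected activity change at or below -50% at 5 µM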
MITF TRPM1 inh: inhibitors of MITF-dependent TRPM1 promoter reporter, primary screen, cell-based, SK-MEL-5, single point, luciferase | SK-MEL-5 TRPM1 promoter luciferase, 24 h | inhibition, % at 12.5 µM | actives 0.83% (n = 330,000);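 active = mean inhibition across replicates of 60% or more, whatever share of single replicates reaches that level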
* hit, by the source's call; ! = repeats disagree. A selection: hits, their analogues and other compounds. The true share with any hit is near 2.8%.

How did COc1cc(N=CC2=C(O)c3ccccc3C2=O)cc(OC)c1 do in these assays?
HIF-2a inh: -165.8; Peg3 prom inh: -175.5; CF NFkB inh: 21.7; Shn3 inh set2: -122.6; KKLEB tox: 1.4; MITF TRPM1 inh: -60.4

Results for CCOC(=O)N1CCN(C(=O)c2ccc(Cn3c(=S)[nH]c4ccc(Br)cc4c3=O)cc2)CC1 ?
HIF-2a inh: 1.3; Peg3 prom inh: 30.5; CF NFkB inh: -3.4; Shn3 inh set2: inconclusive; KKLEB tox: 6.4; MITF TRPM1 inh: 71.1*

What do the screens show for `COc1ccc(C2=C(N)c3ccccc3C2=O)cc1`?
HIF-2a inh: -315.5; Peg3 prom inh: -245.5; CF NFkB inh: -9.3; Shn3 inh set2: -43.2; KKLEB tox: -12.8; MITF TRPM1 inh: -57.9

Results for CCN1C(C)=CC(=O)[C@@H](O)[C@H]1c1ccccc1Br ?
HIF-2a inh: -0.7; Peg3 prom inh: -1.5; CF NFkB inh: -12.9; Shn3 inh set2: -24.3; KKLEB tox: 5.2; MITF TRPM1 inh: 7.9

Results for CC(=O)Nc1ccc(SCC(=O)c2cc(C)n(-c3ccccc3F)c2C)cc1 ?
HIF-2a inh: 50.4*; Peg3 prom inh: 17.8; CF NFkB inh: -24.8; Shn3 inh set2: 6.2; KKLEB tox: 11.3; MITF TRPM1 inh: -0.2

How did O=C(N/N=C/c1cccc([N+](=O)[O-])c1)c1cc(-c2ccc3c4c(cccc24)CC3)n[nH]1 do in these assays?
HIF-2a inh: -4.2; Peg3 prom inh: 8.1; CF NFkB inh: 5.8; Shn3 inh set2: 14.2; KKLEB tox: -17.6; MITF TRPM1 inh: 8.9

What do the screens show for `NC(Cc1ccccc1)c1csc(Nc2ccc(C(F)(F)F)cn2)n1` (configuration not stated)?
HIF-2a inh: 4.6; Peg3 prom inh: 99.9*; CF NFkB inh: 0.7; Shn3 inh set2: 21.1; KKLEB tox: 3.1

How did CN(C)CCN(C(=O)/C=C/c1cccs1)c1nc2c(F)cc(F)cc2s1 do in these assays?
HIF-2a inh: 7.3; Peg3 prom inh: 105.8*; CF NFkB inh: 31.8; Shn3 inh set2: 54.7; KKLEB tox: -30.7; MITF TRPM1 inh: 33.1

Results for CN(CCOc1ccc(Cl)cc1)C(=O)c1cccc(S(=O)(=O)N2CCN(Cc3ccccc3)CC2)c1 ?
HIF-2a inh: 3.6; Peg3 prom inh: 21.8; CF NFkB inh: 19.1; Shn3 inh set2: 91.5*; KKLEB tox: -4.3

Results for COc1ccc(/C=C/C(=O)c2ccc(C(=O)/C=C/c3ccc(OC)c(OC)c3)cc2)cc1OC ?
HIF-2a inh: 32.8; Peg3 prom inh: 43.8; CF NFkB inh: -45.4; Shn3 inh set2: 87.3*; KKLEB tox: -14.2; MITF TRPM1 inh: 15.2

Results for CCN1C(=O)[C@H]2[C@H]3CN=C(SCc4ccc(OC)cc4)N3[C@@](CC)(C(=O)OC)[C@H]2C1=O ?
HIF-2a inh: 0.1; Peg3 prom inh: -8.7; CF NFkB inh: -1.4; Shn3 inh set2: -5.5; KKLEB tox: 2.7; MITF TRPM1 inh: -1.1

How did CS(=O)(=O)c1ccc2nc(NC(=O)Nc3ccc(Cl)c(Cl)c3)sc2c1 do in these assays?
HIF-2a inh: 5.4; Peg3 prom inh: 41.3; CF NFkB inh: 25.2; Shn3 inh set2: 10.6; KKLEB tox: -6.8; MITF TRPM1 inh: -13.6

What do the screens show for `CC(=O)O[C@]1(C(C)=O)CC[C@H]2[C@@H]3C[C@H](C)C4=CC(=O)CC[C@]4(C)[C@H]3CC[C@@]21C`?
HIF-2a inh: 12.3; Peg3 prom inh: -21.1; CF NFkB inh: 53.1*; Shn3 inh set2: -24.2; KKLEB tox: 21.2; MITF TRPM1 inh: -0.1

How did CCN1CCN(c2cc3c(cc2F)c(=O)c(S(=O)(=O)c2ccccc2)cn3C)CC1 do in these assays?
HIF-2a inh: 3.2; Peg3 prom inh: 5.1; CF NFkB inh: -5.3; Shn3 inh set2: -11.0; KKLEB tox: 3.1; MITF TRPM1 inh: 6.6

Results for NNC(=S)Nc1ccc(Cl)cc1 ?
HIF-2a inh: 11.8; Peg3 prom inh: 6.2; CF NFkB inh: 0.7; Shn3 inh set2: 21.3; KKLEB tox: 0.3; MITF TRPM1 inh: 10.9

What do the screens show for `COc1cc(C=C2CCCC(=Cc3ccc(OCC4CO4)c(OC)c3)C2=O)ccc1OCC1CO1` (configuration not stated)?
HIF-2a inh: 13.4; Peg3 prom inh: 92.7*; CF NFkB inh: 86.2*; Shn3 inh set2: 54.4; KKLEB tox: -44.9

What do the screens show for `CCOC(=O)C1=C(O)c2ccccc2C(=O)/C1=C\c1ccc(C)cc1`?
HIF-2a inh: -63.5; Peg3 prom inh: 75.2*; CF NFkB inh: 7.1; Shn3 inh set2: 58.7; KKLEB tox: 5.2; MITF TRPM1 inh: 49.7

Results for c1ccc(-c2cn3c4c(sc3n2)CCCC4)cc1 ?
HIF-2a inh: 18.8; Peg3 prom inh: 52.7*!; CF NFkB inh: -27.6; Shn3 inh set2: 8.6; KKLEB tox: -58.1*; MITF TRPM1 inh: -3.6

What do the screens show for `Cc1cc(C(=O)CSc2nc3ccccc3[nH]2)c(C)n1CC1CCCO1` (configuration not stated)?
HIF-2a inh: -56.5; Peg3 prom inh: 102.5*; CF NFkB inh: 13.9; Shn3 inh set2: 73.5; KKLEB tox: -27.9; MITF TRPM1 inh: 27.7

Results for Cc1ccc(C)c2[nH]c(=O)c(CN(Cc3ccco3)C(=S)NCC3CCCO3)cc12 (configuration not stated) ?
HIF-2a inh: 15.0; Peg3 prom inh: 4.6; CF NFkB inh: -20.4; Shn3 inh set2: 18.3; KKLEB tox: -7.5; MITF TRPM1 inh: 4.6

Results for CC1(C(=O)NS(=O)(=O)c2ccc(Cl)s2)CCN1C(=O)Cc1ccc(Cl)cc1Cl (configuration not stated) ?
HIF-2a inh: 6.9; Peg3 prom inh: -6.2; CF NFkB inh: 6.4; Shn3 inh set2: -4.8; KKLEB tox: -10.1

What do the screens show for `CC(=O)Oc1ccc(N(C(C)=O)S(=O)(=O)c2ccc(C)cc2C)c2ccccc12`?
HIF-2a inh: 20.9; Peg3 prom inh: -0.6; CF NFkB inh: 42.5; Shn3 inh set2: -15.4; KKLEB tox: -6.9; MITF TRPM1 inh: 6.9

How did CCCCCc1cc(=O)oc2c(C(CCN3CCCCC3)c3ccc(OC)cc3)c(OC)cc(OC)c12 (configuration not stated) do in these assays?
HIF-2a inh: -1.1; Peg3 prom inh: 102.3*; CF NFkB inh: 52.9*; Shn3 inh set2: 31.4; KKLEB tox: -55.5*; MITF TRPM1 inh: 92.2*

What do the screens show for `COc1ccc(-c2ccc(CN3C(C(C)C)C(=O)N(Cc4cn(CC5CCCCC5)nn4)CCS3(=O)=O)cc2)cc1OC` (configuration not stated)?
HIF-2a inh: 23.1; Peg3 prom inh: 15.9; CF NFkB inh: 43.0; Shn3 inh set2: 32.6; KKLEB tox: -15.8

What do the screens show for `Cc1ccc2nc(NNC(=O)c3ccc(S(=O)(=O)N4CCc5ccccc5C4)cc3)sc2c1`?
HIF-2a inh: 18.2; Peg3 prom inh: 44.2; CF NFkB inh: 15.7; Shn3 inh set2: 93.6*; KKLEB tox: -14.3; MITF TRPM1 inh: 77.8*

Compound activity from PubChem.
